Reference: publication PMC4336329 (PLoS ONE, 2015)
Screen size: about 310,000 compounds; about 14,000 (4.5%) showed an effect of 50% or more. Effects have a minus sign here. The list comes from a sample in which strong results are over-represented; it also holds similar structures and randomly drawn compounds.

target: human ether-à-go-go-related gene (hERG) potassium channel (human, UniProt Q12809); experiment: primary screen, population patch clamp on CHO cells stably expressing hERG; higher = less effect of the substance
Sequence (Q12809 whole entry, looked up): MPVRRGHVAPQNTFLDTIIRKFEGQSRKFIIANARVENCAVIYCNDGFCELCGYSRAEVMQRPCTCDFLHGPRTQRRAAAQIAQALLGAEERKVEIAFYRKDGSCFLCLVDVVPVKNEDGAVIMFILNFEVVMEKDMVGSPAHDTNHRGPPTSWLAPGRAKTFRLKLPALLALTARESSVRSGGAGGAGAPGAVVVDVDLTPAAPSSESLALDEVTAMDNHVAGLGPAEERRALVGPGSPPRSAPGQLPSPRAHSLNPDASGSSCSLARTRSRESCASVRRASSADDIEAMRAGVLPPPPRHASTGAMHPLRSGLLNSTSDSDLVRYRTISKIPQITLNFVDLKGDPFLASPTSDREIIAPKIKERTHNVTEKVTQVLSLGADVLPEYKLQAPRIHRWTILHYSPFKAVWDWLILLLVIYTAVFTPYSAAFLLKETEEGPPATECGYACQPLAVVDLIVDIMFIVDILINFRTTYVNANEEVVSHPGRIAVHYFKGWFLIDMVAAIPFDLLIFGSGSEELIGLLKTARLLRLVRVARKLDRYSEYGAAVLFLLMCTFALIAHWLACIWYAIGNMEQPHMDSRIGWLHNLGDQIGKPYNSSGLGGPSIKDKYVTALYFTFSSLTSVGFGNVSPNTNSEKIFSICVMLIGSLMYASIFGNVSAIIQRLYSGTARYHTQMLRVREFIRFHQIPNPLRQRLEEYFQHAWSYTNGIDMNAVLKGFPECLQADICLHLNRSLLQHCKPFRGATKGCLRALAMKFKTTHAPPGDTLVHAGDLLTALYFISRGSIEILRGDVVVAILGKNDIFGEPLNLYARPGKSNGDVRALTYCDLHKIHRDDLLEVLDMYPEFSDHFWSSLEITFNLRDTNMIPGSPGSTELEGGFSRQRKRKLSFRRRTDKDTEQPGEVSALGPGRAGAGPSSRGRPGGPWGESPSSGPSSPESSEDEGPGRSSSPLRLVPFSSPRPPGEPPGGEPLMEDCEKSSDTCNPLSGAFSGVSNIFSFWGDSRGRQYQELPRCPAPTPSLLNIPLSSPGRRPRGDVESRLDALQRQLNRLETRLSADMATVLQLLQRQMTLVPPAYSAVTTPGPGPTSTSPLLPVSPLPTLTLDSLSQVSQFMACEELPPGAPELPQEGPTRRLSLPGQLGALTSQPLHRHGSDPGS
Description: Briefly, Chinese hamster ovary (CHO) cells stably expressing the hERG channel were dislodged from tissue culture flasks and dispensed into PPC plates. […] During the recording, background leak currents were estimated by a 100 ms step to -80 mV from an initial holding potential of -70 mV and subtracted from the subsequent current measurement. The campaign was conducted in two phases using slight differences in recording protocol. In the first phase, the initial voltage pulse used a 100 ms step to -30 mV from a holding potential of -70 mV, a 2 s conditioning step to +25 mV, and a 2 s test step to -30 mV. During the second phase of the screen, the potential during the conditioning step was raised to +45 mV. In both phases of the campaign, a secondary voltage pulse was applied using the same parameters as the second phase initial pulse. The initial and secondary pulses were applied in the absence of compound, and upon application of 1 μM and 10 μM test concentrations. […]
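Note: peak tail current of the secondary pulse compared with the same well before compound.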

Going from `CCCOc1cccc(C(=O)Nc2ccc3c(c2)OCCO3)c1` to `CCc1ccc(CNC(=O)c2ccc(NC(=O)C3=CSCCO3)cc2)cc1`, the “hERG current change (%, negative = inhibition) at 10uM” value falls from 0.786% to -23%.

Compared with `CSc1cccc(NC(=O)C2CCN(S(=O)(=O)c3cnc[nH]3)CC2)c1`, `O=C(Nc1nc2ccc(S(=O)(=O)N3CCCC3)cc2s1)c1ccco1` is higher in “hERG current change (%, negative = inhibition) at 10uM” value: 9.39% for the first, 11.5% for the second.

Compared with `Nc1c(NCc2ccccc2)c(=O)c1=O`, `S=c1[nH]nc(COc2cccc(Cl)c2)n1Cc1ccccc1` is higher in “hERG current change (%, negative = inhibition) at 10uM” value: -6.37% for the first, 34.4% for the second.

Going from `Cc1nc2c(C)cccn2c(=O)c1NC(=O)c1ccc(Br)o1` to `Cc1cccnc1NC(=O)c1ccc(Br)o1`, the “hERG current change (%, negative = inhibition) at 10uM” value rises from 5.14% to 32.6%.

First: O=C(COc1cccc(C(F)(F)F)c1)Nc1cccnc1
Second: COc1cccc(NC(=O)CSc2nc(C3CC3)nc3ccccc23)c1
The “hERG current change (%, negative = inhibition) at 10uM” value of the first is lower: 4.03% for the first, 4.75% for the second.

Going from `CCC(C)N(C(=O)c1csnn1)C(C(=O)NC1CCCC1)c1ccc(F)cc1` (centres unmarked) to `CC(C)CCNC(=O)C1CCCN(S(=O)(=O)c2ccc(F)cc2)C1` (centres unmarked), the “hERG current change (%, negative = inhibition) at 10uM” value rises from 0.39% to 6.85%.

Going from `CC(=O)c1cccc(NC(=O)CCCNC(=O)c2ccc(Cl)cc2)c1` to `CCOCCCNC(=O)C(NC(=O)c1ccc(NC(C)=O)cc1)c1ccc(C)cc1` (centres unmarked), the “hERG current change (%, negative = inhibition) at 10uM” value falls from 2.99% to -20.5%.

First: CCN(CC)C(=O)c1cn(-c2cccc(OC)c2)c(=O)c2ccccc12
Second: COc1ccc(C(=O)Nc2nc(N)n(-c3ccccc3)n2)cc1
The “hERG current change (%, negative = inhibition) at 10uM” value of the first is higher: 9.66% for the first, -11.4% for the second.

First: COC(=O)c1cc(Cl)nc2ccccc12
Second: Cc1cccc2cc(/C=N/NC(=O)c3ccccc3O)c(Cl)nc12
The “hERG current change (%, negative = inhibition) at 10uM” value of the first is lower: -7.89% for the first, -2.17% for the second.

First: COc1ccc(CNC(=O)c2cc(S(=O)(=O)N3CCCC3)cn2C)cc1
Second: O=C(NCC(=O)N1CCC2(CC1)NCCc1[nH]cnc12)c1ccc2ccccc2c1
The “hERG current change (%, negative = inhibition) at 10uM” value of the first is higher: 13.2% for the first, 11.7% for the second.

Going from `Cc1nn(Cc2ccc(Cl)cc2)c(Cl)c1/C=N/NC(=O)c1cccnc1` to `Nc1nc(NC(=O)c2cccnc2)nn1-c1ccccc1`, the “hERG current change (%, negative = inhibition) at 10uM” value rises from -45.2% to 18.8%.

Compared with `CN(C)CCCN(C(=O)CCSc1ccccc1)c1nc2cc3c(cc2s1)OCO3.Cl`, `CN(C)CCCN(C(=O)C1COc2ccccc2O1)c1nc2cc3c(cc2s1)OCO3.Cl` (centres unmarked) is lower in “hERG current change (%, negative = inhibition) at 10uM” value: -48.2% for the first, -64.4% for the second.

First: CN(C)CCCN(C(=O)c1sc2ccccc2c1Cl)c1nc2ccc(F)cc2s1.Cl
Second: CN(C)CCCN(C(=O)c1nc2ccccc2s1)c1nc2ccc(F)cc2s1.Cl
The “hERG current change (%, negative = inhibition) at 10uM” value of the first is lower: -19.7% for the first, 4.17% for the second.

Compared with `CN(C)CCN(C(=O)C1CCCCC1)c1nc2cc3c(cc2s1)OCO3.Cl`, `CN(C)CCCN(C(=O)C1COc2ccccc2O1)c1nc2ccc(F)cc2s1.Cl` (centres unmarked) is lower in “hERG current change (%, negative = inhibition) at 10uM” value: -9.7% for the first, -75.4% for the second.

Going from `Cn1c(O)c(C=Nc2ccccc2Sc2ccccc2)c(=O)n(C)c1=O` to `Nc1nc(NC(=O)c2ccccc2)nn1-c1ccccc1`, the “hERG current change (%, negative = inhibition) at 10uM” value falls from 16.4% to -70.9%.

Compared with `CCCc1[nH]nc2c1C(c1ccc(OC)c(Cn3nnc4ccccc43)c1)C(C#N)=C(N)O2` (centres unmarked), `COc1ccccc1/C=C/C(=O)Nc1nc(N)n(-c2ccccc2)n1` is lower in “hERG current change (%, negative = inhibition) at 10uM” value: -29.1% for the first, -33.8% for the second.

Going from `CCCn1c(SCc2ccc(Cl)cc2)nc2c1c(=O)[nH]c(=O)n2C` to `CCCn1c2ccc(F)cc2c2nnc(SCCN3CCCCC3)nc21`, the “hERG current change (%, negative = inhibition) at 10uM” value falls from 0.36% to -64.2%.

Going from `O=C(C1COc2ccccc2O1)N1CCCC1` (centres unmarked) to `[2H]c1c([2H])c([2H])c(-c2nc(N3CCCCCC3)sc2C(=O)c2ccccc2)c([2H])c1[2H]`, the “hERG current change (%, negative = inhibition) at 10uM” value falls from 16.8% to -2.19%.

Going from `CCn1c2ccc(F)cc2c2nnc(SCCN3CCOCC3)nc21` to `CCCn1c2ccc(F)cc2c2nnc(SCCN3CCOCC3)nc21`, the “hERG current change (%, negative = inhibition) at 10uM” value rises from -41.2% to -35.8%.

Compared with `CCCCn1c2ccc(F)cc2c2nnc(NN)nc21`, `CCCn1c2ccc(F)cc2c2nnc(NN)nc21` is higher in “hERG current change (%, negative = inhibition) at 10uM” value: -44.9% for the first, -1.94% for the second.

Going from `CCn1c2ccc(F)cc2c2nnc(NN)nc21` to `CCn1c2ccc(F)cc2c2nnc(SCCN3CCCCC3)nc21`, the “hERG current change (%, negative = inhibition) at 10uM” value falls from -9.93% to -61%.

Going from `CCn1c2nc(SCCN3CCOCC3)nnc2c2cc(C)cc(C)c21` to `CCn1c2ccc(C)cc2c2nnc(SCCN3CCOCC3)nc21`, the “hERG current change (%, negative = inhibition) at 10uM” value rises from -95.3% to -13.8%.

First: CCn1c2ccccc2c2nnc(SCCN3CCOCC3)nc21
Second: CCCn1c2ccccc2c2nnc(SCCN3CCOCC3)nc21
The “hERG current change (%, negative = inhibition) at 10uM” value of the first is higher: 3.2% for the first, -9.15% for the second.

First: CCCCn1c2ccc(F)cc2c2nnc(SCCN3CCOCC3)nc21
Second: CCCn1c2ccc(C)cc2c2nnc(SCCN3CCOCC3)nc21
The “hERG current change (%, negative = inhibition) at 10uM” value of the first is lower: -55.4% for the first, -32.5% for the second.

First: O=C1[C@H]2[C@@H](c3ccc(Cl)cc3)N3C(=O)N(c4cccc(Cl)c4)C(=O)[C@@]3(Cc3ccccc3)[C@H]2C(=O)N1C1CCCCC1
Second: Nc1nc(NC(=O)/C=C/c2ccc(F)cc2)nn1-c1ccccc1
The “hERG current change (%, negative = inhibition) at 10uM” value of the first is higher: -2.02% for the first, -53.4% for the second.

Compared with `Cc1cc(C)nc(NC2=NCCN2C(=O)NC2CCCCC2)n1`, `CCCCn1c2ccc(C)cc2c2nnc(SCCN3CCCCC3)nc21` is lower in “hERG current change (%, negative = inhibition) at 10uM” value: -17.7% for the first, -74.3% for the second.

Compared with `CC(=O)Nc1ccccc1NC(=O)c1ccc(C)cc1C`, `Cc1ccc(C(=O)Nc2nc(N)n(-c3ccccc3)n2)cc1` is lower in “hERG current change (%, negative = inhibition) at 10uM” value: 23.7% for the first, -0.817% for the second.

First: Cc1ccc2[nH]c3nc(SCCN4CCOCC4)nnc3c2c1
Second: COc1ccc(/C=C/C(=O)Nc2nc(N)n(-c3ccccc3)n2)cc1
The “hERG current change (%, negative = inhibition) at 10uM” value of the first is higher: 8.91% for the first, -53% for the second.

Compared with `CSCCC(NC(=O)C1CCC(C)CC1)C(=O)O` (centres unmarked), `Nc1nc(NC(=O)/C=C\C(=O)O)nn1-c1ccccc1` is higher in “hERG current change (%, negative = inhibition) at 10uM” value: 16.6% for the first, 27.8% for the second.

In the case of `Nc1nc(NC(=O)/C=C/c2ccccc2)nn1-c1ccccc1`, the “hERG current change (%, negative = inhibition) at 10uM” value is reported as -32.6%.
